Source: PubChem BioAssay
The source made the active and inactive calls.

Legend:
[1] = system: PRMT1 (protein arginine N-methyltransferase 1); assay: small molecules binding arginine methyltransferase PRMT1 – biochemical, small-molecule microarray, 635 nm fluorescence, primary screen (AID 1088); conditions: higher = more signal;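 note: binding of Prmt1 protein to compounds spotted on small-molecule microarray slides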
[2] = growth effects on S. cerevisiae YJM789 – YJM789 clinical isolate, OD600, 24 h, basal, primary screen (AID 1089); conditions: higher = more signal, called active from +8 up or from −8 down;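 note: growth of clinical yeast isolate S. cerevisiae YJM 789 seeded 1000 cells per well; test concentration not given here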
[3] = S. pombe growth modifiers, basal conditions – strain 972, OD600, 24 h, no modulator, primary screen (AID 1090);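 note: basal condition with compound alone and no growth modifier present; test concentration not given here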; conditions: S. pombe 972 growth, higher = more signal, called active from +8 up or from −8 down
[4] = budding yeast growth modifiers under rapamycin – strain BY4716, OD600, 96 h, primary screen (AID 1091); note: test concentration not given here; conditions: S. cerevisiae BY4716 + rapamycin, higher = more signal, called active from +8 up or from −8 down
[5] = target: Torsin-1A-interacting protein 2 (Homo sapiens) (UniProt Q8NFQ8); assay: small molecules binding lysate-expressed LULL1 – cell lysate, human LULL1 lysate, 635/667 nm fluorescence, primary screen (AID 1092); conditions: small-molecule microarray, hLULL1 lysate binding, 635 nm fluorescence; higher = more signal;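 note: probe is lysate of COS7 cells overexpressing human LULL1; score merges per-feature 667 nm fluorescence with signal-to-noise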
Chain of Torsin-1A-interacting protein 2 (Homo sapiens) (Q8NFQ8 whole entry, looked up): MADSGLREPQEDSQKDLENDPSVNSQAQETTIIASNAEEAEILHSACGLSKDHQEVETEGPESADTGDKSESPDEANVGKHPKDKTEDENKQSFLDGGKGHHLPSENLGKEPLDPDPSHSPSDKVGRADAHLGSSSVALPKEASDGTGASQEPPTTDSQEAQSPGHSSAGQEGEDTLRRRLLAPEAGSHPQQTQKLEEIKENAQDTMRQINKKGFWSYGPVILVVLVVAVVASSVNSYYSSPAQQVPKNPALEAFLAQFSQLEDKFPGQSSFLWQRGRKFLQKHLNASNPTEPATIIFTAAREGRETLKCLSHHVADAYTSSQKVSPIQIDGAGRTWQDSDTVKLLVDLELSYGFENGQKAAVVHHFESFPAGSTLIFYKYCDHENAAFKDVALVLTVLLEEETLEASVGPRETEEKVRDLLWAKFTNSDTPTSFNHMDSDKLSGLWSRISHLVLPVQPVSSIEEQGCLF

[6] = optical density change of DRC41 E. coli – strain DRC41, OD650, 24 h, E. coli filamentation project, primary screen (AID 1093);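 note: MC1000 strain lacking acrAB efflux and sulA so SOS filamentation is blocked; test concentration not given here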; conditions: E. coli DRC41 growth, higher = more signal, called active from +8 up or from −8 down
[7] = probe aLefty2 binding to arrayed compounds – biochemical, biotinylated probe, 635/667 nm fluorescence, primary screen (AID 1094); conditions: small-molecule microarray, higher = more signal;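 note: score merges spot fluorescence near 667 nm with spot signal-to-noise ratio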
[8] = system: Noggin (protein binding on small-molecule microarray); assay: small molecules binding Noggin protein – biochemical, 635/667 nm fluorescence, primary screen (AID 1095); conditions: 635 nm fluorescence, higher = more signal;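 note: score merges 667 nm feature fluorescence with signal to noise over triplicate slides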
[9] = target: Neurogenic locus notch homolog protein 3 (Homo sapiens) (UniProt Q9UM47); assay: small molecules binding NOTCH3 protein – biochemical, 635/667 nm fluorescence, primary screen (AID 1096); conditions: small-molecule microarray, 635 nm fluorescence, higher = more signal
Chain of Neurogenic locus notch homolog protein 3 (Homo sapiens) (Q9UM47 whole entry, looked up): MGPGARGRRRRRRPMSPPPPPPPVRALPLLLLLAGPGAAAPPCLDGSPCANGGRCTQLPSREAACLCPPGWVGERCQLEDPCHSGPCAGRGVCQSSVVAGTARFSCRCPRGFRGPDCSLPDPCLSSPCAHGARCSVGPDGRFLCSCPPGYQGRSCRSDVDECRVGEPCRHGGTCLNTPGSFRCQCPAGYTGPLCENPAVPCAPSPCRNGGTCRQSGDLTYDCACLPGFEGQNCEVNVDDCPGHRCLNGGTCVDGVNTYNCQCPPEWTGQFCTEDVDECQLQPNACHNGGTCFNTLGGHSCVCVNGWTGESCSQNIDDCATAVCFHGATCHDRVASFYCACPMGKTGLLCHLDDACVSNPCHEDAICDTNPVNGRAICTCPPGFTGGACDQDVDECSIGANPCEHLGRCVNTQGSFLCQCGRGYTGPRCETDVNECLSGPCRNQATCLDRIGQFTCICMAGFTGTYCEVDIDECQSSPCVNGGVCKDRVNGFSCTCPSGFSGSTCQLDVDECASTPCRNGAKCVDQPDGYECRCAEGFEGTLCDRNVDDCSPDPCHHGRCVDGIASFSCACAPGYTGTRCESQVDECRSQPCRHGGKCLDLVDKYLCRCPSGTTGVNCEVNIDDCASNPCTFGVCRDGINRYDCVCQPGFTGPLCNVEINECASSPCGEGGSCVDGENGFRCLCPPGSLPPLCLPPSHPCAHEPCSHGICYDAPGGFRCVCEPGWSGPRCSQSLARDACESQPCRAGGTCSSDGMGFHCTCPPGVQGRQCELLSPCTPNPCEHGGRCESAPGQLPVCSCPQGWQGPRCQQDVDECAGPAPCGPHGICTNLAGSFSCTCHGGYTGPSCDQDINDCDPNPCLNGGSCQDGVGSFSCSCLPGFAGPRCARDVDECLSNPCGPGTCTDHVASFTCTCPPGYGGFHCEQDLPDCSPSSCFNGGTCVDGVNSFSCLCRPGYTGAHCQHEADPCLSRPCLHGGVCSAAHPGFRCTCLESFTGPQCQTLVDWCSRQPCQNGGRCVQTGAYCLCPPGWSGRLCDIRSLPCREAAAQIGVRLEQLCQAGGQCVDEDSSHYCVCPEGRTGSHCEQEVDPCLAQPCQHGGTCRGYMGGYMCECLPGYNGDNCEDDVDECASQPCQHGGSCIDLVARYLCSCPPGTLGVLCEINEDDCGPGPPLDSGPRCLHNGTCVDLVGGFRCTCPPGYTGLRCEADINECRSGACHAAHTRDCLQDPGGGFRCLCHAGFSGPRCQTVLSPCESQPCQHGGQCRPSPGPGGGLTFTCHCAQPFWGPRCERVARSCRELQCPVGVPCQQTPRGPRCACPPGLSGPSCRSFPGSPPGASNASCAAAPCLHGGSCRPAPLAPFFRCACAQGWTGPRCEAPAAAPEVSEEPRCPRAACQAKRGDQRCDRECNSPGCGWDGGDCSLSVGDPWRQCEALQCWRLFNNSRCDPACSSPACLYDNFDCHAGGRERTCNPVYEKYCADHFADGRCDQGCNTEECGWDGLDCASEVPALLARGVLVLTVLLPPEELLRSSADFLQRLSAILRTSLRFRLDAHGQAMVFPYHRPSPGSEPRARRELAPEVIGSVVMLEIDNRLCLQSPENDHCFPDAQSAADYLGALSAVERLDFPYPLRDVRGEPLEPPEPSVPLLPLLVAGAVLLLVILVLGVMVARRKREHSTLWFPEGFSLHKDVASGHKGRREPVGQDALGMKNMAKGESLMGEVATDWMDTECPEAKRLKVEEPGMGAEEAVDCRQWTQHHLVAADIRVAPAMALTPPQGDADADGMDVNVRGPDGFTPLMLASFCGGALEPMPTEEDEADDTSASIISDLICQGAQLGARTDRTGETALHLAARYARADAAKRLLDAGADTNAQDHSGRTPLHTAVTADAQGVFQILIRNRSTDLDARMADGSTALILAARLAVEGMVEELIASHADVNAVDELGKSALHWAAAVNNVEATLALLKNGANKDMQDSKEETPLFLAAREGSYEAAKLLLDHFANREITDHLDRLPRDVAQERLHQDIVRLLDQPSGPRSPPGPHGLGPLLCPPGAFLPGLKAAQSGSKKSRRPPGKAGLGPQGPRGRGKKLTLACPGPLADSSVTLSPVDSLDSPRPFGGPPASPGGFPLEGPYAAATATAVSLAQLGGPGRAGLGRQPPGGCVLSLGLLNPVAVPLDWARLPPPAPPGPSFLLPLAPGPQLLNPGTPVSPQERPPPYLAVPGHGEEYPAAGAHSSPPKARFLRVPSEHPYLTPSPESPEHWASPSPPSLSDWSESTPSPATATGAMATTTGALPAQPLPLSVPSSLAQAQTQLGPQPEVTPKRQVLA

[10] = probe aEGFR binding to arrayed compounds – biochemical, biotinylated probe, 635/667 nm fluorescence, primary screen (AID 1097); conditions: small-molecule microarray, higher = more signal;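 note: probe is a biotinylated anti-EGFR antibody binding compounds printed on slides; score combines fluorescence near 667 nm and signal to noise of each spot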

| Structure (SMILES) | composite z-score [1] | z-score [2] | z-score [3] | z-score [4] | composite z-score [5] | z-score [6] | composite z-score [7] | composite z-score [8] | composite z-score [9] | composite z-score [10] |
| --- | --- | --- | --- | --- | --- | --- | --- | --- | --- | --- |
| O=C(CS)NCCCCCCNC(=O)[C@H]1C[C@H]2C(=O)N3CCC[C@H]3C(=O)N2[C@H]1c1cccc(OCCO)c1 | 1.5 | -0.319 (inactive) | -0.26 (inactive) | 0.0927 (inactive) | 3.05 | -0.983 (inactive) | 0.105 | 0.858 | 1.1 | 0.0219 |
| C=C(COC)C(=O)CC[C@@H](OC(=O)c1cccnc1)c1ccc(CO)o1 | 1.35 | 0.692 (inactive) | -0.0164 (inactive) | -0.336 (inactive) | 0.991 | 0.255 (inactive) | -0.21 | 0.817 | 0.574 | -0.137 |
| CC(C)CNC(=O)[C@@]1(c2ccc([N+](=O)[O-])cc2)CC(=O)N(CC23CC4CC(CC(C4)C2)C3)[C@@H]1c1ccc(CO)cc1 | 1.52 | -1.73 (inactive) | -1.1 (inactive) | 0.226 (inactive) | 2.14 | 2.86 (inactive) | 0.0054 | 0.661 | 0.708 | -0.0897 |
| O=C1[C@]2(CO)C=C(Br)[C@@H](C[C@@H]2c2ccccc2)[C@@]12CO2 | -0.756 | -0.904 (inactive) | -3.06 (inactive) | -0.666 (inactive) | -0.556 | 0.0737 (inactive) | -0.227 | 0.0401 | 0.224 | -0.0828 |
| Cc1ccccc1C(O)C1C=CC2C(=O)N(C)C(=O)C2N1Nc1ccccc1 (stereo not given) | 1.25 | -0.145 (inactive) | -0.885 (inactive) | -0.0194 (inactive) | 2.98 | -1.43 (inactive) | 0.149 | -0.657 | 0.993 | -0.0634 |
| CC(C)c1ccc(NN2C(C(O)c3c(F)cccc3Cl)C=CC3C(=O)N(c4ccccc4)C(=O)C32)cc1 (stereo not given) | 1.48 | 0.808 (inactive) | 1.83 (inactive) | 1.63 (inactive) | 3 | -2.2 (inactive) | 0.545 | -0.041 | 1.07 | 0.431 |
| COCCCNC(=O)[C@@]1(CCC(=O)OC(C)(C)C)N=C(c2ccc(OCCCO)cc2)O[C@H]1c1ccccc1CN=[N+]=[N-] | 1.26 | -0.187 (inactive) | -0.738 (inactive) | -0.363 (inactive) | 3.74 | 0.316 (inactive) | 0.194 | 0.624 | 1.06 | 0.305 |
| CCCNC(=O)[C@@H]1c2ccccc2C(=O)N(Cc2ccccc2)[C@H]1c1ccc(CO)cc1 | 0.577 | 0.288 (inactive) | -0.45 (inactive) | 0.633 (inactive) | 2.12 | -1.04 (inactive) | 0.0553 | -0.344 | 0.0163 | -0.152 |
| CN1C(=O)C2C=CC(C(O)c3ccccn3)N(Nc3ccccc3)C2C1=O (stereo not given) | 0.949 | 0.826 (inactive) | 0.632 (inactive) | 1.23 (inactive) | 0.68 | -0.324 (inactive) | 0.0524 | 0.021 | 0.186 | -0.0746 |
| CC(C)N1C(=O)[C@@]2(c3ccc([N+](=O)[O-])cc3)CC(=O)N(CC34CC5CC(CC(C5)C3)C4)[C@@H]2c2ccc(CO)cc21 | 0.788 | 0.759 (inactive) | 0.652 (inactive) | -0.975 (inactive) | -0.0313 | -0.0342 (inactive) | -0.253 | -0.337 | 0.272 | -0.162 |
| CCC(CC)C(O)C1C=CC2C(=O)N(c3ccccc3)C(=O)C2N1Nc1ccc(C#N)cc1 (stereo not given) | 1.55 | -0.295 (inactive) | 0.621 (inactive) | 1.28 (inactive) | 3.2 | -0.279 (inactive) | 0.615 | -0.136 | 1.04 | 0.334 |
| O=C1c2ccccc2[C@@]2(Cc3ccccc3N(Cc3ccccc3)C2=O)[C@H](c2ccc(CO)cc2)N1C1CCCCC1 | 1.21 | -0.676 (inactive) | 1.1 (inactive) | -0.619 (inactive) | 0.525 | -0.0011 (inactive) | -0.239 | 0.61 | 0.269 | -0.2 |
| CCCC[C@@H]1C[C@H]1[C@@H](NC(=O)c1ccc(-c2ccccc2)cc1)c1ccc(-c2ccccc2)cc1 | 0.407 | -0.38 (inactive) | -6.62 (inactive) | -2.47 (inactive) | 0.983 | -1.08 (inactive) | -0.0986 | 0.677 | 1 | -0.109 |
| CCOC(=O)C[C@H]1[C@H](OC(=O)Cc2ccc3c(c2)OCO3)[C@@H](NC(=O)C2CCCCC2)c2cc(OCCCO)ccc2N1C(=O)Cc1ccc(OC)cc1 | 1.19 | -1.74 (inactive) | -0.38 (inactive) | -0.558 (inactive) | 1.89 | 1.21 (inactive) | -0.0313 | 0.509 | 0.892 | -0.0234 |
